Here are results for 18 compounds from PubChem BioAssay (NCATS).

Inconclusive results are not listed. A call without a number means that no potency is given here. Activity calls are given as the source filed them. Calls come from the whole dose curve; as a rule, active = well fitted curve in the direction sought with a large enough effect; inconclusive = small, poorly fitted or top-dose-only effect, or another doubt; inactive = no such curve, though single readings can be large; an effect the other way counts as inactive or inconclusive.

One assay deals with Luciferin 4-monooxygenase (Photinus pyralis) (UniProt P08659). Nature of the assay: Primary firefly luciferase (FLuc) qHTS assay for identification of artifact compounds. (AID 1845220). Note: nearly all actives have a fitted effect of over 60% in size. Particulars: purified firefly luciferase, luminescence, 5 min; series mostly up to 54.1 µM. The gist of the method:
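Compounds sat 15 min at room temperature with 10 uM luciferin and 10 uM ATP (pH 7.6 Tris acetate). Firefly luciferase (10 nM final) was then added, and luminescence was read 5 min later. Data normalized to no-enzyme and DMSO controls were Hill-fitted.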
On to `CCc1cc(S(=O)(=O)O)c2cc(C(C)C)cccc1-2`, for which the Potency result is “inactive”.

`COc1cc(NS(=O)(=O)c2ccc(N)cc2)nc(C)n1`: the Potency entry was “inactive”.

For `O=C(O)CNC(=O)CNC(=O)CNC(=O)CSC(=O)c1ccccc1`, the Potency result is “inactive”.

`CC(=O)Oc1ccc(C2(c3ccc(OC(C)=O)cc3)Oc3ccccc3NC2=O)cc1`: the Potency result was “inactive”.

Turning to `CCOC(=O)c1ccc(OCCN2C[C@H](O)[C@@H](O)[C@H](O)[C@H]2CO)cc1`, the Potency result is “inactive”.

For the compound `CCCN(CCC)C(=O)C(CCC(=O)OCCCN1CCN(CCOC(=O)Cc2c(C)n(C(=O)c3ccc(Cl)cc3)c3ccc(OC)cc23)CC1)NC(=O)c1ccccc1` (centres undefined), the Potency entry was “inactive”.

On to `C[N+]1(CC2COC(c3ccccc3)(c3ccccc3)O2)CCCCC1` (centres undefined), for which the Potency entry was “inactive”.

With `CN(CC1(C)CCCO1)S(=O)(=O)c1ccc(Cl)c(S(N)(=O)=O)c1` (centres undefined), the Potency result is “inactive”.

Consider `CC(=O)[C@H]1CC[C@H]2[C@@H]3C=CC4=CC(=O)CC[C@@]4(C)[C@@H]3CC[C@]12C`, for which the Potency entry is “inactive”.

For the compound `OC1(c2ccc(Cl)c(C(F)(F)F)c2)CCN(CCCC(c2ccc(F)cc2)c2ccc(F)cc2)CC1`, the Potency entry is “inactive”.

For the compound `O=[N+]([O-])c1nccn1CO[C@@H](CO)[C@H](O)CO`, the Potency entry was “inactive”.

Take `Brc1ccc([C@H]2CN3CCSC3=N2)cc1`: the Potency result was “inactive”.

In the case of `Cc1ccccc1C(=O)N1CC/C(=N\OS(=O)(=O)O)c2ccc(Cl)cc21`, the Potency result was “inactive”.

With `O=C1[C@@H]2[C@H]3CC[C@H](C3)[C@@H]2C(=O)N1CCCCN1CCN(c2ncccn2)CC1`, the Potency entry was “inactive”.

Regarding `CCN1C(=O)c2ccccc2C1Nc1ccc(OCCN2CCCCC2)cc1` (centres undefined), the Potency result is “inactive”.

As for `CCN1CCN(c2cc(-c3ccc(F)cc3)c3c(n2)CCCCCC3)CC1`, the Potency result is “inactive”.

Regarding `O=C1NC2CCCCN2C12CCN(CCCN1c3ccccc3CCc3ccc(Cl)cc31)CC2` (centres undefined), the Potency entry was “inactive”.

`CCOC(=O)c1ccc(NC(=O)CN2CCCCC2)cc1`: the Potency result was “inactive”.

Test system in the next assay: not listed separately
Nature of the assay: Primary fluorescence-based thiol-reactive (MSTI) qHTS assay for identification of artifact compounds. (AID 1845221). Note: nearly all actives have a fitted effect of over 65% in size. Note: potency is the fitted concentration of half-maximal effect. The following applies: MSTI thiol-reactivity probe, 1 h; series mostly up to 53.8 µM. An outline of the steps: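 Compounds were incubated 1 h at room temperature in the dark with the MSTI probe (4 uM) in PBS pH 7.4, 2% DMSO. Signals were normalized between Acetyl-MSTI and MSTI.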
Regarding `CCc1cc(S(=O)(=O)O)c2cc(C(C)C)cccc1-2`, the Potency was 0.844 µM (active).

As to `COc1cc(NS(=O)(=O)c2ccc(N)cc2)nc(C)n1`, the Potency result is “inactive”.

Take `O=C(O)CNC(=O)CNC(=O)CNC(=O)CSC(=O)c1ccccc1`: the Potency result was “inactive”.

With `CC(=O)Oc1ccc(C2(c3ccc(OC(C)=O)cc3)Oc3ccccc3NC2=O)cc1`, the Potency result is “inactive”.

Take `CCOC(=O)c1ccc(OCCN2C[C@H](O)[C@@H](O)[C@H](O)[C@H]2CO)cc1`: the Potency entry is “inactive”.

Regarding `CCCN(CCC)C(=O)C(CCC(=O)OCCCN1CCN(CCOC(=O)Cc2c(C)n(C(=O)c3ccc(Cl)cc3)c3ccc(OC)cc23)CC1)NC(=O)c1ccccc1` (centres undefined), the Potency entry is “inactive”.

As for `C[N+]1(CC2COC(c3ccccc3)(c3ccccc3)O2)CCCCC1` (centres undefined), the Potency result is “inactive”.

Regarding `CN(CC1(C)CCCO1)S(=O)(=O)c1ccc(Cl)c(S(N)(=O)=O)c1` (centres undefined), the Potency entry was “inactive”.

As for `CC(=O)[C@H]1CC[C@H]2[C@@H]3C=CC4=CC(=O)CC[C@@]4(C)[C@@H]3CC[C@]12C`, the Potency result is “inactive”.

For `OC1(c2ccc(Cl)c(C(F)(F)F)c2)CCN(CCCC(c2ccc(F)cc2)c2ccc(F)cc2)CC1`, the Potency entry was “inactive”.

In the case of `O=[N+]([O-])c1nccn1CO[C@@H](CO)[C@H](O)CO`, the Potency result was “inactive”.

For the compound `Brc1ccc([C@H]2CN3CCSC3=N2)cc1`, the Potency entry was “inactive”.

For `Cc1ccccc1C(=O)N1CC/C(=N\OS(=O)(=O)O)c2ccc(Cl)cc21`, the Potency result was “inactive”.

Regarding `O=C1[C@@H]2[C@H]3CC[C@H](C3)[C@@H]2C(=O)N1CCCCN1CCN(c2ncccn2)CC1`, the Potency result is “inactive”.

For the compound `CCN1C(=O)c2ccccc2C1Nc1ccc(OCCN2CCCCC2)cc1` (centres undefined), the Potency entry is “inactive”.

`CCN1CCN(c2cc(-c3ccc(F)cc3)c3c(n2)CCCCCC3)CC1`: the Potency result is “inactive”.

In the case of `O=C1NC2CCCCN2C12CCN(CCCN1c3ccccc3CCc3ccc(Cl)cc31)CC2` (centres undefined), the Potency result was “inactive”.

Regarding `CCOC(=O)c1ccc(NC(=O)CN2CCCCC2)cc1`, the Potency result is “inactive”.

A further assay concerns Nanoluciferase (engineered Oplophorus gracilirostris luciferase). The assay is described as follows: Primary Nanoluciferase (NLuc) qHTS assay for identification of artifact compounds. (AID 1845222). Note: potency is the fitted concentration of half-maximal effect. Particulars: NLuc-conditioned medium, Nano-Glo luminescence, 5 min; series mostly up to 54.1 µM. An outline of the steps:
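Luminescence from secreted NLuc (filtered, 1:55-diluted S16 cell medium) read 5 min after Nano-Glo substrate; compounds preincubated 15 min, RT. Hill fits of inhibition normalized to DMSO and no-enzyme.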
Regarding `CCc1cc(S(=O)(=O)O)c2cc(C(C)C)cccc1-2`, the Potency entry was “inactive”.

For `COc1cc(NS(=O)(=O)c2ccc(N)cc2)nc(C)n1`, the Potency entry was “inactive”.

For the compound `O=C(O)CNC(=O)CNC(=O)CNC(=O)CSC(=O)c1ccccc1`, the Potency result was “inactive”.

Consider `CC(=O)Oc1ccc(C2(c3ccc(OC(C)=O)cc3)Oc3ccccc3NC2=O)cc1`, for which the Potency entry was “inactive”.

For the compound `CCOC(=O)c1ccc(OCCN2C[C@H](O)[C@@H](O)[C@H](O)[C@H]2CO)cc1`, the Potency result is “inactive”.

Regarding `CCCN(CCC)C(=O)C(CCC(=O)OCCCN1CCN(CCOC(=O)Cc2c(C)n(C(=O)c3ccc(Cl)cc3)c3ccc(OC)cc23)CC1)NC(=O)c1ccccc1` (centres undefined), the Potency entry was “inactive”.

In the case of `C[N+]1(CC2COC(c3ccccc3)(c3ccccc3)O2)CCCCC1` (centres undefined), the Potency entry is “inactive”.

As to `CN(CC1(C)CCCO1)S(=O)(=O)c1ccc(Cl)c(S(N)(=O)=O)c1` (centres undefined), the Potency entry is “inactive”.

For `CC(=O)[C@H]1CC[C@H]2[C@@H]3C=CC4=CC(=O)CC[C@@]4(C)[C@@H]3CC[C@]12C`, the Potency result is “inactive”.

As for `OC1(c2ccc(Cl)c(C(F)(F)F)c2)CCN(CCCC(c2ccc(F)cc2)c2ccc(F)cc2)CC1`, the Potency result is “inactive”.

With `O=[N+]([O-])c1nccn1CO[C@@H](CO)[C@H](O)CO`, the Potency entry was “inactive”.

Regarding `Brc1ccc([C@H]2CN3CCSC3=N2)cc1`, the Potency entry is “inactive”.

On to `Cc1ccccc1C(=O)N1CC/C(=N\OS(=O)(=O)O)c2ccc(Cl)cc21`, for which the Potency is 26.9 µM (active).

As for `O=C1[C@@H]2[C@H]3CC[C@H](C3)[C@@H]2C(=O)N1CCCCN1CCN(c2ncccn2)CC1`, the Potency result was “inactive”.

With `CCN1C(=O)c2ccccc2C1Nc1ccc(OCCN2CCCCC2)cc1` (centres undefined), the Potency entry is “inactive”.

As to `CCN1CCN(c2cc(-c3ccc(F)cc3)c3c(n2)CCCCCC3)CC1`, the Potency result is “inactive”.

Take `O=C1NC2CCCCN2C12CCN(CCCN1c3ccccc3CCc3ccc(Cl)cc31)CC2` (centres undefined): the Potency entry is “inactive”.

For the compound `CCOC(=O)c1ccc(NC(=O)CN2CCCCC2)cc1`, the Potency result is “inactive”.
